Experimental data: the supplement of paper PMC13380429

What was measured:
[1] = system: Vero E6 infected with SARS-CoV-2; experiment: morphology score (similarity to uninfected cells); higher = more like uninfected cells; conditions: 24 h
[2] = system: Vero E6 infected with SARS-CoV-2; experiment: SARS-CoV-2 infection rate relative to infected DMSO; higher = more infection, active = 60 or less; conditions: 24 h

| Structure (SMILES) | morphology score [1] | SARS-CoV-2 infection rate [2] |
| --- | --- | --- |
| C[C@H]1C[C@H]2[C@@H]3CCC4=CC(=O)C=C[C@]4(C)[C@H]3C(=O)C[C@]2(C)[C@@]1(O)C(=O)CO [Betapar (Meprednisone)] (10 µM) | 0.0238 | 108% (inactive) |
| CC(=O)OCC(=O)[C@@]1(O)CC[C@H]2[C@@H]3CCC4=CC(=O)C=C[C@]4(C)[C@H]3[C@@H](O)C[C@@]21C [prednisolone-acetate] (10 µM) | -0.148 | 108% (inactive) |
| O=[N+]([O-])O[C@H]1CO[C@H]2[C@@H]1OC[C@H]2O[N+](=O)[O-] [isosorbide-dinitrate] (10 µM) | 0.0765 | 112% (inactive) |
| NC(=O)N1c2ccccc2CC(=O)c2ccccc21 [oxcarbazepine] (10 µM) | 0.0932 | 108% (inactive) |
| C#C[C@]1(O)CC[C@H]2[C@@H]3CCC4=CC(=O)CC[C@]4(C)[C@H]3CC[C@@]21C [ethisterone] (10 µM) | -0.0671 | 107% (inactive) |
| CC1COc2c(N3CCN(C)CC3)c(F)cc3c(=O)c(C(=O)O)cn1c23 (configuration not stated) [ofloxacin] (10 µM) | 0.0901 | 104% (inactive) |
| Cc1cc(/C=C/c2ccc3cc(N(C)C)ccc3[n+]2C)c(C)n1-c1ccccc1 [pyrvinium-pamoate] (10 µM) | -0.0751 | 113% (inactive) |
| O=c1c2ccccc2[se]n1-c1ccccc1 [Ebselen] (10 µM) | 0.34 | 84.5% (inactive) |
| C[C@H](CCC(=O)O)[C@H]1CC[C@H]2[C@@H]3CC[C@@H]4C[C@H](O)CC[C@]4(C)[C@H]3CC[C@]12C [lithocholic-acid] (10 µM) | 0.0318 | 110% (inactive) |
| CN1C(=O)N[C@H](Cc2c[nH]c3c(Cl)cccc23)C1=O [necrostatin-2] (10 µM) | 0.131 | 95% (inactive) |
| Nc1nc(Cl)nc2c1ncn2[C@@H]1O[C@H](CO)[C@@H](O)[C@H]1O [2-chloroadenosine] (10 µM) | -0.0246 | 105% (inactive) |
| CC(C)N(CCC(C(N)=O)(c1ccccc1)c1ccccn1)C(C)C (configuration not stated) [disopyramide] (10 µM) | 0.157 | 104% (inactive) |
| Nc1n[nH]c2nc3ccccc3nc12 [CDK1-5-inhibitor] (10 µM) | -0.113 | 112% (inactive) |
| Nc1ncn([C@H]2C[C@H](O)[C@@H](CO)O2)c(=O)n1 [decitabine] (10 µM) | 0.0186 | 104% (inactive) |
| O=P(O)(O)C(Cl)(Cl)P(=O)(O)O [clodronic-acid] (10 µM) | -0.00847 | 92% (inactive) |
| CN1CC[C@@]2(C)c3cc(O)ccc3N(C)[C@@H]12 [eseroline-(-)] (10 µM) | 0.137 | 97% (inactive) |
| CC(C)=CCc1c(O)cc(O)c2c(=O)c(O)c(-c3ccc(C(F)(F)F)cc3)oc12 (0.833333 µM) | 0.14 | 104% (inactive) |
| O=[N+]([O-])c1cc([N+](=O)[O-])c(/C=C/c2ccc(Cl)c(Cl)c2)cc1/C=C/c1ccc(Cl)c(Cl)c1 (10 µM) | 0.192 | 97.5% (inactive) |
| CN(C)CCC(c1ccc(Br)cc1)c1ccccn1 (configuration not stated) [brompheniramine] (10 µM) | -0.0213 | 106% (inactive) |
| NCC(=O)N[C@@H](CCC(N)=O)C(=O)O (10 µM) | 0.0903 | 108% (inactive) |
| O=C(NNc1nc2cc(F)ccc2n2cccc12)c1cnccn1 (10 µM) | 0.0623 | 105% (inactive) |

| Structure (SMILES) | morphology score [1] | SARS-CoV-2 infection rate [2] |
| --- | --- | --- |
| Clc1ccc(N/N=C(\c2ccccc2)c2ccccn2)nc1 (10 µM) | 0.0534 | 103% (inactive) |
| O=C1c2ccccc2C(=O)C1c1ccc(Br)cc1 [bromindione] (10 µM) | 0.204 | 93.5% (inactive) |
| CCn1c(=O)n(C2=C(CO)CN(CC3CCCCCCC3)CC2)c2ccccc21 [trap-101] (10 µM) | -0.109 | 103% (inactive) |
| O=C(Oc1ccc(Br)cc1)N1CCN2CCC1CC2 (10 µM) | 0.273 | 92% (inactive) |
| Cc1noc(NS(=O)(=O)c2ccc(N)cc2)c1C [sulfafurazole] (10 µM) | 0.1 | 100% (inactive) |
| CCCC[C@H](NC(C)=O)C(=O)N[C@H]1CC(=O)NCCCC[C@@H](C(=O)O)NC(=O)[C@H](Cc2c[nH]c3ccccc23)NC(=O)[C@H](CCCNC(=N)N)NC(=O)[C@@H](Cc2ccccc2)NC(=O)[C@H](Cc2c[nH]cn2)NC1=O [bremelanotide] (10 µM) | 0.067 | 96.5% (inactive) |
| Nc1ncc(Cc2ccc(Br)cc2)s1 (10 µM) | 0.13 | 102% (inactive) |
| Cc1ccc([N+](=O)[O-])cc1S(=O)(=O)N(C)C (10 µM) | 0.0445 | 97% (inactive) |
| O=C(NCc1ccccc1)OCCO [buramate] (10 µM) | 0.237 | 84.5% (inactive) |
| C=CCc1cc(OC)c(O)c(C(=O)NCCO)c1 [alibendol] (10 µM) | 0.101 | 118% (inactive) |
| N=C(N)Nc1ccc(Cl)cc1 [4-chlorophenylguanidine] (10 µM) | -0.231 | 114% (inactive) |
| CO[C@@H]1[C@@H](O[C@@H]2O[C@H](C)[C@@H](O[C@H]3C[C@@](C)(O)[C@@H](OC(=O)CC(C)C)[C@H](C)O3)[C@H](N(C)C)[C@H]2O)[C@@H](CC=O)C[C@@H](C)[C@@H](O)/C=C/C=C/C[C@@H](C)OC(=O)C[C@H]1OC(C)=O [josamycin] (10 µM) | -0.0313 | 113% (inactive) |
| O=[N+]([O-])c1ccccc1S(=O)(=O)NCC1CCC(CNC[C@H]2CCc3ccccc3C2)CC1 (some centres not stated) (0.833333 µM) | -0.0186 | 97.5% (inactive) |
| CC1(C)CCC(C)(C)c2cc(C3(c4ccc5cc(C(=O)O)ccc5c4)SCCS3)ccc21 (10 µM) | 0.132 | 98% (inactive) |
| CCCCCCCCCCCC1=C(O)C(=O)C=C(O)C1=O [embelin] (10 µM) | -0.0413 | 106% (inactive) |
| CCOC(=O)c1ccc(N(C)c2csc(-c3ccccc3)n2)cc1 [neuropathiazol] (10 µM) | -0.0531 | 110% (inactive) |
| CCCCOc1cc(CC2CNC(=O)N2)ccc1OC (configuration not stated) (10 µM) | 0.429 | 86% (inactive) |
| O=C(Nc1ccncc1)c1cc([N+](=O)[O-])ccc1Cl (10 µM) | 0.143 | 87% (inactive) |
| Brc1c(Br)c(Br)c2[nH]nnc2c1Br [4,5,6,7-tetrabromobenzotriazole] (10 µM) | -0.0654 | 106% (inactive) |
| CC(O)c1cc(C(=O)N[C@@H](C)Cn2ccc(-c3ccc(C#N)c(Cl)c3)n2)n[nH]1 (some centres not stated) (10 µM) | 0.201 | 106% (inactive) |
| CCC(=O)NO (10 µM) | 0.00785 | 112% (inactive) |

| Structure (SMILES) | morphology score [1] | SARS-CoV-2 infection rate [2] |
| --- | --- | --- |
| CN1C(=O)C(N2CCCCC2)S/C1=C\C(=O)O (configuration not stated) [ozolinone] (10 µM) | 0.00951 | 108% (inactive) |
| COC(=O)C(Cc1ccc(OCCn2c(=O)sc3cc(C(=O)c4ccccc4)ccc32)cc1)C(=O)OC (10 µM) | 0.318 | 88.5% (inactive) |
| CCCCC(=O)O[C@H]1CC[C@H]2[C@@H]3CCc4cc(O)ccc4[C@H]3CC[C@]12C (10 µM) | -0.00932 | 89% (inactive) |
| CCn1c(-c2nonc2N)nc2cncc(CNC3CCNCC3)c21 (10 µM) | 0.371 | 106% (inactive) |
| CCOc1ccc(-n2c([C@@H](C)N(Cc3cccnc3)C(=O)Cc3ccc(OC(F)(F)F)cc3)nc3ncccc3c2=O)cc1 (racemic) (10 µM) | 0.181 | 98.8% (inactive) |
| COc1cc(N)c(Cl)cc1C(=O)N[C@@H]1CCN(CCCOc2ccc(F)cc2)C[C@@H]1OC (racemic) [cisapride] (10 µM) | -0.0266 | 112% (inactive) |
| CN(CCOP(=O)(O)O)C(=N)N [creatinol-phosphate] (10 µM) | 0.077 | 95.5% (inactive) |
| CCCCOC(=O)c1ccc(N)cc1 [butamben] (10 µM) | 0.102 | 108% (inactive) |
| COc1cc(Nc2nc3ccccc3nc2NS(=O)(=O)c2ccc(NC(=O)c3ccc(C)c(OC)c3)cc2)cc(OC)c1 (10 µM) | 0.0476 | 119% (inactive) |
| Cc1cn2nc([C@@H]3CCCCN3C(=O)c3cc(Cl)ccc3NS(C)(=O)=O)cc2nc1N1CC[C@H](N)C1 [presatovir] (10 µM) | 0.215 | 89% (inactive) |
| CN1CCN(c2cc3c(cc2F)c(=O)c(C(=O)O)cn3-c2ccc(F)cc2)CC1 [difloxacin] (10 µM) | -0.0785 | 99.5% (inactive) |
| COc1ccc2nc3c(c(N)c2c1)CCCC3 [7-methoxytacrine] (10 µM) | 0.597 | 64.5% (inactive) |
| Clc1cccc2c1CN(C1=NCCN1)C2 (10 µM) | 0.132 | 93.5% (inactive) |
| CCN1CCCC1CNC(=O)c1cc(S(N)(=O)=O)ccc1OC (configuration not stated) [sulpiride] (10 µM) | -0.0261 | 105% (inactive) |
| Cn1ccc2cc(NC(=O)Nc3cccnc3)ccc21 (10 µM) | -0.0432 | 117% (inactive) |
| CO[C@H]1/C=C/O[C@@]2(C)Oc3c(C)c(O)c4c(O)c(c(/C=N/N5CCN(C6CCCC6)CC5)c(O)c4c3C2=O)NC(=O)/C(C)=C\C=C\[C@H](C)[C@H](O)[C@@H](C)[C@@H](O)[C@@H](C)[C@H](OC(C)=O)[C@@H]1C [rifapentine] (10 µM) | 0.192 | 107% (inactive) |
| CC(C)NNC(=O)c1ccncc1 [iproniazid] (10 µM) | 0.0745 | 108% (inactive) |
| Cc1c(-c2ccnn2C)cc(C(=O)NCc2ccc(S(C)(=O)=O)cn2)c(=O)n1-c1cccc(C(F)(F)F)c1 (10 µM) | 0.101 | 106% (inactive) |
| Cc1ccc(-n2sc(=O)n(Cc3ccc(F)cc3)c2=O)cc1 (10 µM) | 0.218 | 96% (inactive) |
